The text below walks through data of PMC7862700, “An all-to-all approach to the identification of sequence-specific readers for epigenetic DNA modifications on cytosine”.

Common to all, as to test: DAPPL (digital affinity profiling via proximity ligation, sequencing); 10 mM Tris-HCl pH 7.5, 50 mM NaCl, 1 mM DTT, 4% glycerol, room temperature, 30 min; GST-TFs on glutathione beads, 16-mer random dsDNA library, 0.1% formaldehyde crosslink after washing; high values mean tight binding
Holding throughout (details): protein: recombinant; tags: N-terminal GST; dsDNA, one strand shown

Experiment [1] deals with T1, FEV (Homo sapiens, UniProt Q99581 1-238).
T1 sequence: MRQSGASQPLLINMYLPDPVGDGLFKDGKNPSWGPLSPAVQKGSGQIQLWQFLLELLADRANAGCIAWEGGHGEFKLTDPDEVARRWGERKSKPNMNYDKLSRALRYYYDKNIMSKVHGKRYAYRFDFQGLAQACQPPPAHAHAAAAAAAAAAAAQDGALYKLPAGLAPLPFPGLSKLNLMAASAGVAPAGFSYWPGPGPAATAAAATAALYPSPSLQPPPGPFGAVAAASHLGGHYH
The procedure, abridged:
(§1)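 In yeast, human transcription factors were expressed with a GST fusion, then pulled down on glutathione beads and given DNA barcodes. Pooled with a tag-only sample, they were exposed to 200 nmole of a 16-mer random double-stranded DNA library (Tris/NaCl/DTT/glycerol buffer, room temperature, 30 min), washed, crosslinked with 0.1% formaldehyde, proximity-ligated using BsaI/T4 ligase for 1 h at 37 °C, PCR-amplified and read on an Illumina NextSeq500. Each hexamer's frequency of reads for a factor, divided by the matching frequency for the tag-only sample, gives the binding signal.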

In experiment [2] the target is ETV5 (Homo sapiens, UniProt P41161 1-510). The essentials: as §1
Sequence of ETV5 (P41161 whole entry): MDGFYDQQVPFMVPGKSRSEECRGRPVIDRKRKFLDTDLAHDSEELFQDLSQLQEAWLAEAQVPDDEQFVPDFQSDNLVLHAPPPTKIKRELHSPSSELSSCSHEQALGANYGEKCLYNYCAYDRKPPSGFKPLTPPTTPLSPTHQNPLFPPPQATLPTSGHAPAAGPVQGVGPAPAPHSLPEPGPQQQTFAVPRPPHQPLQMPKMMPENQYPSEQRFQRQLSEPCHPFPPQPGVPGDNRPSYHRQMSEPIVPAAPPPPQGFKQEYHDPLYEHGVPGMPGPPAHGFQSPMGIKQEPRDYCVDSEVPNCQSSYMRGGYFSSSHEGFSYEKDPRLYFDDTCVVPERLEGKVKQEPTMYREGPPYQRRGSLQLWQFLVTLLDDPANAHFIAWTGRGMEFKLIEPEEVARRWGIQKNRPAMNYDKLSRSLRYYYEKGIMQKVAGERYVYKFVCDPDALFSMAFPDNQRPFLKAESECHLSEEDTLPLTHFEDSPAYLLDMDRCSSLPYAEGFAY
The target of experiment [3] is T2, SPIC (Homo sapiens, UniProt Q8N5J4 1-248).
T2 sequence: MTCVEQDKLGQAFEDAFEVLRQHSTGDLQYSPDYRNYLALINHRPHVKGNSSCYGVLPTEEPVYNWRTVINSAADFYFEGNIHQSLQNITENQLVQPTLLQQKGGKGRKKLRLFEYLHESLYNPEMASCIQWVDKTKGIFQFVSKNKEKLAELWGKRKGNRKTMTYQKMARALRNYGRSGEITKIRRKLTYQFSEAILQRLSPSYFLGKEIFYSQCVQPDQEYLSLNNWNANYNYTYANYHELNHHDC
The essentials: as §1

The target in experiment [4] is ELF4 (Homo sapiens, UniProt Q99607 1-663). The essentials: as §1
Sequence of ELF4 (Q99607 whole entry): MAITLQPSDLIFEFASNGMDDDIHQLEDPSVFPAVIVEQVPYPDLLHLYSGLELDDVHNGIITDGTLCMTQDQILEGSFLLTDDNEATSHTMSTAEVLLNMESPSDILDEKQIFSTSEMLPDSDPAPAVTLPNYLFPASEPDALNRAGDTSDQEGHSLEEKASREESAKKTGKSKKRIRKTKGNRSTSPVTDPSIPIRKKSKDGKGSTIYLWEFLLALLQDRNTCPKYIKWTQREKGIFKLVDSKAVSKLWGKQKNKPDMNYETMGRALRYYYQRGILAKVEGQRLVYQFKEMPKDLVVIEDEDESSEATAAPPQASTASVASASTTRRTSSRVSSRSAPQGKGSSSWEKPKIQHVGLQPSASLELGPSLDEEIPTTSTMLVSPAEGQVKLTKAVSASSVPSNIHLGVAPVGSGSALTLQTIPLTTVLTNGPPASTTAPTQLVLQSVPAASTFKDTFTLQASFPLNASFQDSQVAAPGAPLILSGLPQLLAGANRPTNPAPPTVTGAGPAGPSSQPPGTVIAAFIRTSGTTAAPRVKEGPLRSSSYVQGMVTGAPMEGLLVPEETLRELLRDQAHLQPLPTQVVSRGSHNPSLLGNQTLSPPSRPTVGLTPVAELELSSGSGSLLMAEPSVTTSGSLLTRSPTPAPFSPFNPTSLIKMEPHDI
Experiment [5] concerns the target T3, ELK4 (Homo sapiens, UniProt P28324-2 1-405).
T3 sequence: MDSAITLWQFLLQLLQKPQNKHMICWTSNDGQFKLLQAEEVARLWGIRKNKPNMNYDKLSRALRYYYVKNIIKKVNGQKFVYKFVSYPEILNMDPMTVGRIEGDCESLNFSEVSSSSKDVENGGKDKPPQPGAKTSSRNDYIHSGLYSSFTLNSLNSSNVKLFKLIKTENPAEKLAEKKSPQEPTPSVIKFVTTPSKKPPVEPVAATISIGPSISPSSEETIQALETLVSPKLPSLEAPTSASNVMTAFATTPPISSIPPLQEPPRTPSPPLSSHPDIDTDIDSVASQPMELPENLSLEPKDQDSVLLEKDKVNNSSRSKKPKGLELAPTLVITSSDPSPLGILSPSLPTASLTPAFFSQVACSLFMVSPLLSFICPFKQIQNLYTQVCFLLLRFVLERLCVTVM
The essentials: as §1

The target of experiment [6] is T4, ETV2 (Homo sapiens, UniProt O00321 1-342).
T4 sequence: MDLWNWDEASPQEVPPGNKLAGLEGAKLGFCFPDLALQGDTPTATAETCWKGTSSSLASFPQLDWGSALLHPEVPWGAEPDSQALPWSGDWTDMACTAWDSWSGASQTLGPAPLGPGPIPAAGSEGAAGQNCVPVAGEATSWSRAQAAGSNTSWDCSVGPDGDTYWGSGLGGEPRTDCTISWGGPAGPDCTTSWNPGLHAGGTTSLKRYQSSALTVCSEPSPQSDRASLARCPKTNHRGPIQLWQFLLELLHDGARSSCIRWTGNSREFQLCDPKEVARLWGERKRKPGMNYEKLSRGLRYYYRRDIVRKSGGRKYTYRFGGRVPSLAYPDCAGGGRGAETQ
The essentials: as §1

For experiment [7], the target named is T5, ELF3 (Homo sapiens, UniProt P78545 1-371).
T5 sequence: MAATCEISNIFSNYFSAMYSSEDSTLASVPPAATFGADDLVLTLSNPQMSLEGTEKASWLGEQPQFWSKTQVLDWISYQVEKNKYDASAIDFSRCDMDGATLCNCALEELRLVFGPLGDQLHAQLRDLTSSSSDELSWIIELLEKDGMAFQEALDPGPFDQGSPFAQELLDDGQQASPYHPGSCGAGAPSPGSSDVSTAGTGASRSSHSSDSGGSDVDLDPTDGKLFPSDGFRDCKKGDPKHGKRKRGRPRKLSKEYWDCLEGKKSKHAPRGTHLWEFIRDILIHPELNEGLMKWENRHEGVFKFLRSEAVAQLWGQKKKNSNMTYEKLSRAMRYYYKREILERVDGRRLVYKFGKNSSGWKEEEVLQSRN
The procedure, abridged:
as §1

The target of experiment [8] is ETV1 (Homo sapiens, UniProt P50549 1-477). The essentials:
as §1

Sequence of ETV1 (P50549 whole entry): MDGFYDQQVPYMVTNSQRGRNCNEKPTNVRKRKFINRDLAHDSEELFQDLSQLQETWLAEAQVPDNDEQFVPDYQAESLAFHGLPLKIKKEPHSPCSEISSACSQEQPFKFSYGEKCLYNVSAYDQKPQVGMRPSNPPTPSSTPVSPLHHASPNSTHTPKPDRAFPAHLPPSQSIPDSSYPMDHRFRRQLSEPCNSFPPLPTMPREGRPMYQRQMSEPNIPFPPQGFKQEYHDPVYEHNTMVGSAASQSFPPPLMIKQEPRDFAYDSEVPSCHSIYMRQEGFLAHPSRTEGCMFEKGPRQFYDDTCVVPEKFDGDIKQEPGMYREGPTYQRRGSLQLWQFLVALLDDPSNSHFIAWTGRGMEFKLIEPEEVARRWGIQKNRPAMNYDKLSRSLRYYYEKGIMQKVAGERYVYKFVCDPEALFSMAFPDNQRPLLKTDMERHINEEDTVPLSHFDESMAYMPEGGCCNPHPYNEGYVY

Consider CTCACC, for which the binding signal was 1.2 fold enrichment (6-mer frequency, TF over GST control) in experiment [1]; 1.16 fold enrichment (6-mer frequency, TF over GST control) in experiment [2]; 1.25 fold enrichment (6-mer frequency, TF over GST control) in experiment [3]; 1.28 fold enrichment (6-mer frequency, TF over GST control) in experiment [4]; 1.2 fold enrichment (6-mer frequency, TF over GST control) in experiment [5]; 1.17 fold enrichment (6-mer frequency, TF over GST control) in experiment [6]. In addition, the binding signal in experiment [7] was 1.33 fold enrichment (6-mer frequency, TF over GST control); in experiment [8], 1.25 fold enrichment (6-mer frequency, TF over GST control).
In the case of CATAAC, the binding signal in experiment [1] is 1.08 fold enrichment (6-mer frequency, TF over GST control); in experiment [2], 1.16 fold enrichment (6-mer frequency, TF over GST control); in experiment [3] it was 1.2 fold enrichment (6-mer frequency, TF over GST control); in experiment [4] it was 1.1 fold enrichment (6-mer frequency, TF over GST control); in experiment [5], 1.25 fold enrichment (6-mer frequency, TF over GST control); in experiment [6], 1.11 fold enrichment (6-mer frequency, TF over GST control). Further, the binding signal was 1.13 fold enrichment (6-mer frequency, TF over GST control) in experiment [7] and 1.1 fold enrichment (6-mer frequency, TF over GST control) in experiment [8].
Regarding GTCCTC, the binding signal is 1.12 fold enrichment (6-mer frequency, TF over GST control) in experiment [1]; 1.21 fold enrichment (6-mer frequency, TF over GST control) in experiment [2]; 1.14 fold enrichment (6-mer frequency, TF over GST control) in experiment [3]; 1.27 fold enrichment (6-mer frequency, TF over GST control) in experiment [4]; 1.34 fold enrichment (6-mer frequency, TF over GST control) in experiment [5]; 1.4 fold enrichment (6-mer frequency, TF over GST control) in experiment [6]. Moreover, the binding signal in experiment [7] was 1.16 fold enrichment (6-mer frequency, TF over GST control); in experiment [8], 1.25 fold enrichment (6-mer frequency, TF over GST control).
As for ATGCGG, the binding signal in experiment [1] is 1.13 fold enrichment (6-mer frequency, TF over GST control); in experiment [2] it was 1.29 fold enrichment (6-mer frequency, TF over GST control); in experiment [3], 1.49 fold enrichment (6-mer frequency, TF over GST control); in experiment [4] it was 1.23 fold enrichment (6-mer frequency, TF over GST control); in experiment [5], 1.15 fold enrichment (6-mer frequency, TF over GST control); in experiment [6], 1.27 fold enrichment (6-mer frequency, TF over GST control). The binding signal in experiment [7] was 1.63 fold enrichment (6-mer frequency, TF over GST control); in experiment [8] it was 1.24 fold enrichment (6-mer frequency, TF over GST control).
Consider CAAACT, for which the binding signal in experiment [1] is 1.17 fold enrichment (6-mer frequency, TF over GST control); in experiment [2], 1.16 fold enrichment (6-mer frequency, TF over GST control); in experiment [3] it was 1.14 fold enrichment (6-mer frequency, TF over GST control); in experiment [4], 1.17 fold enrichment (6-mer frequency, TF over GST control); in experiment [5] it was 1.15 fold enrichment (6-mer frequency, TF over GST control); in experiment [6] it was 1.21 fold enrichment (6-mer frequency, TF over GST control). In addition, the binding signal is 1.06 fold enrichment (6-mer frequency, TF over GST control) in experiment [7] and 1.28 fold enrichment (6-mer frequency, TF over GST control) in experiment [8].
As for TGCGGA, the binding signal in experiment [1] was 1.19 fold enrichment (6-mer frequency, TF over GST control); in experiment [2], 1.47 fold enrichment (6-mer frequency, TF over GST control); in experiment [3], 1.44 fold enrichment (6-mer frequency, TF over GST control); in experiment [4], 1.24 fold enrichment (6-mer frequency, TF over GST control); in experiment [5], 1.13 fold enrichment (6-mer frequency, TF over GST control); in experiment [6], 1.37 fold enrichment (6-mer frequency, TF over GST control). The binding signal is 1.74 fold enrichment (6-mer frequency, TF over GST control) in experiment [7] and 1.37 fold enrichment (6-mer frequency, TF over GST control) in experiment [8].
As for TGTGAC, the binding signal in experiment [1] is 1.14 fold enrichment (6-mer frequency, TF over GST control); in experiment [2], 1.15 fold enrichment (6-mer frequency, TF over GST control); in experiment [3], 1.14 fold enrichment (6-mer frequency, TF over GST control); in experiment [4], 1.19 fold enrichment (6-mer frequency, TF over GST control); in experiment [5] it was 1.2 fold enrichment (6-mer frequency, TF over GST control); in experiment [6] it was 1.09 fold enrichment (6-mer frequency, TF over GST control). In addition, the binding signal in experiment [7] was 1.16 fold enrichment (6-mer frequency, TF over GST control); in experiment [8], 1.04 fold enrichment (6-mer frequency, TF over GST control).
With CACTAC, the binding signal was 1.35 fold enrichment (6-mer frequency, TF over GST control) in experiment [1]; 1.3 fold enrichment (6-mer frequency, TF over GST control) in experiment [2]; 1.14 fold enrichment (6-mer frequency, TF over GST control) in experiment [3]; 1.27 fold enrichment (6-mer frequency, TF over GST control) in experiment [4]; 1.37 fold enrichment (6-mer frequency, TF over GST control) in experiment [5]; 1.34 fold enrichment (6-mer frequency, TF over GST control) in experiment [6]. Also, the binding signal is 1.3 fold enrichment (6-mer frequency, TF over GST control) in experiment [7] and 1.21 fold enrichment (6-mer frequency, TF over GST control) in experiment [8].
